Compound activity as filed in PubChem BioAssay.
D1 potentiator: enhances dopamine response at the human D1 receptor; HEK293 TREx D1 cells, calcium flux, dopamine EC20 potentiation; AID 504651; 360,000 tested, 0.036% active; potentiation, % at 10 µM; P21728; in the data active = potentiation above about 30%; also: 0% is about no effect
TRHR enhancer-1: allosteric enhancers of human TRH receptor | TRHR cells, fluo-8 calcium fluorescence, EC20 TRH enhancement | AID 493056 | P34981 | enhancement, % at 2 µM | 360,000 tested, 0.66% active; in the data active = enhancement above about 30%; also: 0% is about no effect
Target sequence (P34981 whole entry, looked up): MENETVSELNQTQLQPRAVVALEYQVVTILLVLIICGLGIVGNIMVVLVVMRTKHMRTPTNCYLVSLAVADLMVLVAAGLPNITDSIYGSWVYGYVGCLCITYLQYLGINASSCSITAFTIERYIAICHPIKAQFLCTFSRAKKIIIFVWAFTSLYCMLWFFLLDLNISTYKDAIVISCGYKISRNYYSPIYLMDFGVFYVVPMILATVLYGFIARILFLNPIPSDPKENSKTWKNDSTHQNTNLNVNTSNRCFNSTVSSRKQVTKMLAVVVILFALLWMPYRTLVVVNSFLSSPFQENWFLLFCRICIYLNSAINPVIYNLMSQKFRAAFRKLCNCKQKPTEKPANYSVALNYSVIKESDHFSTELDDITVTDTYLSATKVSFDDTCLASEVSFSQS
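TRHR-expressing cells loaded with fluo-8 calcium dye were read kinetically (ex 480/em 530) during compound addition, then stimulated with an EC20 of TRH (10 nM final). Enhancement of the Gq-mediated intracellular calcium response was scored.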
D1 antagonist: blocks dopamine activation of the human D1 receptor; activity change, negative = inhibition, % at 10 µM; HEK293 TREx D1 cells, calcium flux, dopamine EC80; stronger effect = lower value; P21728; 360,000 tested, 3.2% active; AID 504652; in the data active = activity change below about -30%; also: % is scaled to controls: 0 for no effect and ±100 for the full control effect
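Compound effects on dopamine-evoked calcium signalling were measured in tetracycline-induced HEK293 Trex D1 cells. Dopamine at EC80 followed a 180 s compound pre-read, and fluorescence was tracked kinetically for 180 s more.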
D1 agonist: human D1 receptor agonism; P21728; HEK293 T-REx D1 cells, calcium flux, agonist mode; activation, % at 2 µM; 360,000 tested, 1% active; also: 0% is about no effect
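Agonism was scored from calcium flux recorded over 180 s (1 read/s) after pintool compound addition, following a 10-cycle baseline. Cells were inducible force-coupled HEK293 TREx D1, plated overnight at 30 C and loaded with no-wash calcium dye.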
TRHR agonist-1: activates the human TRH receptor. 360,000 tested, 0.18% active. activation, % at 2 µM. TRHR cells, calcium flux fluo-8, FDSS agonist mode. P34981; also: 0% is about no effect
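TRHR-expressing cells, plated overnight in medium with 10% serum, were loaded with fluo-8 calcium dye at room temperature. After a 10 s baseline, library compound was pin-added and calcium release was recorded kinetically (ex 480/em 530) as agonist response.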
TRHR enhancer-2: confirmation of human TRH receptor allosteric enhancers; shares compounds with TRHR enhancer-1; TRH receptor cell assay, enhancer confirmation qHTS; activity change, negative = inhibition, % at 46.1 µM; 970 tested, under 10 active; AID 493076; active = well fitted curve in the direction sought with a large enough effect; inconclusive = small, poorly fitted or top-dose-only effect, or another doubt; inactive = no such curve, though single readings can be large; an effect the other way counts as inactive or inconclusive;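 also: compound effect scored on response to added TRH at EC20 of 10 nM; 0% is about no effect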
TRHR agonist-2: confirmation of human TRH receptor agonists | shares compounds with TRHR enhancer-1 | TRHR-expressing cells, agonist activation read-out | Potency, µM (doses to about 46.1 µM), inactives show at the highest dose activation, usual class: activators | 970 tested, 8% active | AID 493078; active = well fitted curve in the direction sought with a large enough effect; inconclusive = small, poorly fitted or top-dose-only effect, or another doubt; inactive = no such curve, though single readings can be large; an effect the other way counts as inactive or inconclusive; also: potency is read from the fitted curve at half-maximal effect; 0% is about no effect; nearly all actives have a fitted effect of over 75% in size
Numbers without * were called inactive; ? = inconclusive; · = not tested or not shown; ! = not active in a repeat. A selection: hits, their analogues and other compounds. The true share with any hit is near 4.7%. Rule as the data show it, unless noted: active = activation above about 30%; inactive = the rest.

SMILES | D1 potentiator | TRHR enhancer-1 | D1 antagonist | D1 agonist | TRHR agonist-1 | TRHR enhancer-2 | TRHR agonist-2
CCC(=O)NCc1nc2ccccc2n1Cc1ccccc1 | 3 | 3 | -5 | 2 | 0 | · | ·
CC(C)(C)c1ccc(S(=O)(=O)N2CCN(Cc3noc(CCC(=O)N4CCCCC4)n3)CC2)cc1 | -3 | 2 | 1 | 1 | 1 | · | ·
COc1ccc(C(CCN2CCCC2)c2c(OC)cc(OC)c3c(-c4ccccc4)cc(=O)oc23)cc1 (stereo not drawn) | -11 | 3 | -8 | 14 | 1 | · | ·
CC1=NN(c2ccc(C(=O)O)cc2)C(=O)CC1 | -2 | 44* | -3 | 3 | 0 | 5 | 5%
COc1ccc(/C=N/NC(=O)c2ccccc2O)cc1Cn1nnc2ccccc21 | -4 | -2 | -4 | 2 | 0 | · | ·
Cn1c(-c2ccc3ccccc3n2)nc2cnccc21 | -5 | 54* | 9 | 2 | -1 | ? | 0%
N#Cc1ccccc1NC(=O)CSC1=Nc2ccccc2C2CC=NN12 (stereo not drawn) | -6 | 4 | -7 | 1 | 0 | · | ·
CCOC(=O)c1cc(-c2ccccc2)n(CCC(=O)NCc2ccccc2Cl)c1C | -4 | 1 | -6 | 11 | 1 | · | ·
N#Cc1ccccc1NC(=O)C(=O)NCC(c1ccc2c(c1)OCO2)N1CCN(c2ccccc2)CC1 (stereo not drawn) | -1 | 2 | 10 | 1 | 0 | · | ·
COc1ccc(CN(C)C(=O)C2CC(=O)N(c3ccc4c(c3)OCCO4)C2)c(OC)c1 (stereo not drawn) | -4 | 65* | 1 | 0 | -2 | -8 | -1%
COc1cc(OC)cc(C(=O)Nc2cccnc2)c1 | 6 | 50* | 13 | 1 | 0 | -1 | 3%
CCCc1cc(=O)oc2c(C)c(OCC(=O)NCCN3CCOCC3)ccc12 | -5 | 54* | 6 | 0 | -1 | 7 | -1%
C/C(=N/O)c1ccccn1 | -2 | -4 | -1 | 1 | 1 | · | ·
COc1ccc2nc(NC(=O)C3CC(=O)N(c4ccc5c(c4)OCCO5)C3)sc2c1 (stereo not drawn) | -4 | 49* | 1 | 3 | 0 | ? | -1%
CCOc1ccc(C(=O)Nc2ccc(C(=O)OCc3cc(=O)n4c(C)csc4n3)cc2)cc1 | 0 | -4 | -17 | 14 | 2 | · | ·
CC(C)CCNC(=O)NC(=O)CSc1nnc(-c2ccccc2Br)o1 | -3 | 42* | 10 | 2 | 0 | -3 | 2%
Nc1[nH]nc2nc3ccccc3cc12 | 0 | 69* | 11 | 0 | 0 | 7 | 1%
CC(C)CCNC(=O)NC(=O)CSc1ccc(S(=O)(=O)N2CCOCC2)cn1 | 4 | 63* | 14 | 0 | -1 | 13 | -1%
O=C(CCC1N=C2c3ccccc3N=C(SCc3cccc(Cl)c3)N2C1=O)NCc1ccco1 (stereo not drawn) | -7 | 49* | 3 | 2 | 0 | -6 | ?
Cc1ccc(SCc2nc(-c3ccc(C(=O)NCCc4ccc(Cl)cc4)cc3)oc2C)cc1 | -1 | 1 | 2 | 4 | 0 | · | ·
CCCCCC1CC(=O)N(Cc2ccccc2)C(=O)N1 (stereo not drawn) | -4 | 69* | 9 | 1 | -1 | -4 | 0%
Cc1ccccc1CS(=O)(=O)Cc1ccc(C(=O)NCCc2ccc(Cl)cc2)o1 | -1 | 1 | -7 | 12 | -1 | · | ·
CN(C)c1ccc(/C=N/NC(=O)Cn2nnc3ccccc32)cc1 | 0 | 2 | 7 | 1 | 29 | ? | 1%
O=C(N/N=C/c1cccc(O)c1)N/N=C/c1cccc(O)c1 | 10 | 11 | -8 | 1 | 0 | · | ·
CCCCOC(=O)c1ccc(NC(=O)c2cc3c(=O)n4cccc(C)c4nc3n2C)cc1 | -1 | 9 | -4 | 6 | 0 | · | ·
SMILES | D1 potentiator | TRHR enhancer-1 | D1 antagonist | D1 agonist | TRHR agonist-1 | TRHR enhancer-2 | TRHR agonist-2
COc1ccccc1CNC(=O)CCNS(=O)(=O)c1ccc2c(c1)CCCC(=O)N2 | -4 | 8 | 1 | 1 | 1 | · | ·
CCOC(=O)c1c(-c2ccccc2)csc1NC(=O)c1cc(-c2ccc(Br)cc2)on1 | 1 | 17 | -3 | 1 | -2 | · | ·
Cc1ccc(C)c(NC(=O)CSc2ccc(-c3ccco3)nn2)c1 | -8 | 4 | 10 | 1 | -2 | · | ·
COC(=O)c1c(C)oc2ccc(NS(=O)(=O)c3cccs3)cc12 | -2 | 53* | -14 | 12 | -1 | -8 | 3%
Cc1cc(C)cc(NC(=O)C(C)N2C(=O)c3ccccc3C2=O)c1 (stereo not drawn) | -5 | 0 | 1 | 1 | -1 | · | ·
Cc1cc2c(s1)c1cnn(Cc3ccc(F)c(Cl)c3)c(=O)c1n2C | -4 | 0 | -11 | 0 | 0 | · | ·
O=C(N/N=C/c1c(O)ccc2ccccc12)c1ccc(Br)o1 | 23 | 4 | -2 | 97* | 51* | 1 | 18µM*
Cc1[nH]c2ccccc2c1/C=N/Nc1nc(Nc2ccccc2)nc(N2CCOCC2)n1 | -2 | 55* | -5 | 0 | 0 | -1 | -1%
O=C(CCc1ccccc1)N1CCc2c([nH]c3ccccc23)C1c1ccc(F)cc1 (stereo not drawn) | -4 | 1 | -7 | 1 | 0 | · | ·
CCc1ccc(C(=O)NCC2COc3ccccc3O2)o1 (stereo not drawn) | 1 | 60* | 1 | 5 | 0 | -8 | 1%
O=C(NCCC(=O)N(CCc1ccccc1)Cc1ccccc1)c1ccc(Br)cc1 | -2 | -3 | -8 | 11 | 0 | · | ·
N#CCCn1cc(CNC2CCC(O)CC2)c2ccccc21 (stereo not drawn) | 1 | 45* | 6 | -1 | -2 | ? | -1%
O=C(NCCCN1CCOCC1)c1ccc(Br)cc1 | -4 | -7 | 29 | 2 | 0 | · | ·
CCCc1cc(C(=O)N2CCCC(C(=O)c3cccc4ccccc34)C2)n(C)n1 (stereo not drawn) | -4 | 46* | -3 | 4 | -1 | -9 | 1%
COc1ccc(C(=O)Nc2ccc3nc(SCC(=O)N4CCCc5ccccc54)sc3c2)cc1 | -1 | 2 | -5 | 15 | -1 | · | ·
O=C(NCCCN=C1NS(=O)(=O)c2ccccc21)c1ccc(F)cc1 | -3 | 58* | -2 | 13 | 1 | 2 | 5%
